Shown is part of a subset that was picked to be rich in hits.
RmlC RmlD mix = mixture blocks RmlC and RmlD coupled enzyme activity; RmlC/RmlD coupled enzyme inhibition, 384-well mixture HTS; inhibition, % at 5.5 µM; 0.39% of 110,000 active; in the data active = inhibition above about 30%, passing the limit was not always enough
HIV RNase H inh = blocks HIV-1 RNase H cleavage of RNA/DNA duplex | RT-RNase H RNA/DNA duplex cleavage, fluorescence | inhibition, % at 10 µM | 1.9% of 65,000 active | AID 565; in the data active = inhibition above about 50%
RmlCD fluor art = shows fluorescent artifact in RmlC/RmlD assay, dose-response counter-screen; shares compounds with RmlC RmlD mix; RmlC/RmlD assay fluorescence artifact counter-screen; calls only; 96% of 360 active; call rule not given here;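 also: compound alone with no enzyme and no substrates present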
Active calls of the source: *; i = inactive; ? = inconclusive; nt = no result given; + = active, no number.

SMILES	RmlC RmlD mix	HIV RNase H inh	RmlCD fluor art
CCOC(=O)CSC1=C(C#N)C(c2ccc(C)cc2)C2=C(CCCC2=O)N1 (centres undefined)	3	-4	nt
C[C@@H]1CCC[C@]2(O[C@@H](CCO)C[C@@H](O)[C@@H]2O)O1	-97	nt	nt
CN(CCc1ccccn1)Cc1ccc(Cl)cc1Cl	-6	-16	nt
COc1ccc(C2CC(=O)N3CN(c4ccc(C)c(Cl)c4)CSC3=C2C#N)cc1OC (centres undefined)	-11	18	nt
COC(=O)c1cc2c(=O)n3ccccc3nc2n(Cc2cccnc2)c1=N	14	-8	nt
CCOC(=O)c1c(N)nn(C(=O)C(C)C)c1-c1ccccc1	-5	-20	nt
Cc1cc(C)nc(SCC(=O)NC2=NC(=O)C(C)S2)n1 (centres undefined)	7	28	nt
CCCc1cc(-n2ccnc2C)n2c(nc3ccccc32)c1C#N	nt	-8	nt
Cc1cc(=O)[nH]c(S/C=C/c2ccccc2)n1	4	-4	nt
CCc1c(C)c2cc(Cl)c(O)c(CN(C)C)c2oc1=O	82*	1	+
Cc1nc(NC(=O)/C=C/c2ccccc2)sc1C(=O)Nc1ccccc1Cl	37*	nt	+
CCOc1ccc(NC(=O)C(C)Oc2ccccc2C(=O)Nc2cccc(Cl)c2Cl)cc1 (centres undefined)	-3	nt	nt
CN(C)CCNc1oc(-c2ccccc2F)nc1C#N	46*	-9	+
CCCCCCc1cc2cc(-c3nnc(-c4ccccc4OC)o3)c(=O)oc2cc1O	181*	nt	+
Nc1c(C(=O)NC2CCCCC2)c2nc3ccccc3nc2n1/N=C/c1ccco1	nt	6	nt
COC(=O)C1=C(CSc2nncn2C)NC(=O)NC1c1ccc(F)cc1 (centres undefined)	-4	nt	nt
COc1ccc2cc3cc(C(=O)NC(C)C)oc3nc2c1	96*	nt	+
COc1ccccc1-c1c(C)oc2c(CN3CCN(C)CC3)c(O)ccc2c1=O	43*	-10	+
COC(=O)c1sc2cnccc2c1N	34*	-1	+
CNC(=O)c1c(NC(=O)c2ccc(N3C(=O)CCC3=O)cc2)sc2c1CCCC2	8	nt	nt
O=CNCC(=O)NCCc1ccc(Cl)cc1	3	-2	nt
CN(C)Cc1c(O)ccc2oc(Cc3ccccc3)cc12	4	6	nt
CCCCNC(=O)c1cc2c(=O)n3cccc(C)c3nc2n(Cc2ccncc2)c1=N	89*	-12	+
Cc1cc(NCCCN2CCOCC2)n2c(nc3ccccc32)c1C#N	71*	-15	+
OCC[C@H]1C[C@@H](O)[C@H](O)[C@@]2(CCCO2)O1	-212	nt	nt
SMILES	RmlC RmlD mix	HIV RNase H inh	RmlCD fluor art
OCCCn1c(CCNc2nc(-c3ccc(F)cc3)cs2)nc2cc(C(F)(F)F)ccc21	7	nt	nt
COc1ccc2c3c(c(=O)oc2c1OCC(N)=O)CCCC3	32*	-15	+
COC(=O)c1cc(Cl)c(NC(=O)/C=C/c2ccc(Cl)cc2Cl)cc1OC	62*	nt	+
O=C1Nc2ccccc2OC1CC(=O)N1CCN(c2cccc(C(F)(F)F)c2)CC1 (centres undefined)	?	5	nt
CC1(C)Oc2ccc(C#N)cc2[C@@H](N2CCCC2=O)[C@@H]1O	-19	nt	nt
CC1CCCN(C(=O)C2CCN(CC3CC=CCC3)CC2)C1 (centres undefined)	5	-6	nt
CC[C@@H](C)C(NC(=O)OC(C)(C)C)c1cn([C@@H](CCC(=O)OC(C)(C)C)C(=O)N2CCN(C(=O)OC(C)(C)C)CC2)nn1 (some centres undefined)	-14	nt	nt
NS(=O)(=O)c1ccc(N2N=C(c3ccccc3)CC2c2ccc(F)cc2)cc1 (centres undefined)	149*	nt	+
COCC(C)OC(=O)c1c(N)n(Cc2ccco2)c2nc3ccccc3nc12 (centres undefined)	56*	7	+
COC(=O)[C@@H]1[C@@H](C#N)C2(c3ccccc3-c3ccccc32)N(c2ccc(Cl)cc2)N1C#N	-7	nt	nt
CC(C)NC(=O)CN1CCN(c2ncccn2)CC1	23	-1	nt
CCOC(=O)Cn1c(=O)oc2cc(S(=O)(=O)Nc3cc(OCC)ccc3OCC)ccc21	-6	2	nt
Cc1cc(C)nc(-n2nc(C)cc2NC(=O)c2cccc(S(=O)(=O)N3CCCCC3)c2)n1	7	nt	nt
CC(=O)Nc1c(OC(C)=O)ccc2c(C)cc(=O)oc12	+	-16	+
COc1cc(OC)c(C2CC(=O)N3CN(c4ccc(C)cc4)CSC3=C2C#N)cc1OC (centres undefined)	nt	30	nt
COc1cccc(-c2cc(C(F)(F)F)n3nc(N)nc3n2)c1	14	-8	nt
CC1CN(c2oc(-c3cccs3)nc2C#N)CC(C)O1 (centres undefined)	75*	-6	+
Nn1c(-c2ccco2)n[nH]c1=S	-12	49	nt
CCn1c(C)nc2cc(C(=O)N/N=C(\C)c3ccc(OC)cc3O)ccc21	nt	nt	+
CC(C)(C)N=Cc1cc(-c2ccccc2)sc1O	-1	nt	nt
CCc1nc(SCc2ccc(F)cc2)[nH]c(=O)c1C#N	2	nt	nt
COc1cccc(/C=C/c2nc3c(cnn3-c3ccccc3)c(=O)[nH]2)c1	nt	nt	+
CCOc1cccc2cc(-c3csc(NC(=O)CCC(=O)N4CCN(C)CC4)n3)c(=O)oc12	nt	-2	nt
CN(C)Cc1c(O)c(Cl)cc2c3c(c(=O)oc12)CCCC3	140*	nt	+
COC(=O)/C=c1/sc2nc3ccccc3n2c1=O	7	-3	nt
SMILES	RmlC RmlD mix	HIV RNase H inh	RmlCD fluor art
Cc1ccc(N(C(=O)C2CCCC2)C2C=CS(=O)(=O)C2)cc1C (centres undefined)	-4	-5	nt
O=C(Nc1cccc(F)c1)C1C2C=CC3(CN(CCCN4CCOCC4)C(=O)C13)O2 (centres undefined)	-11	0	nt
O=C(c1cc(-c2ccco2)on1)N1CCN(c2ccccc2)CC1	-13	-6	nt
CNc1sc(C(=O)c2ccc(F)cc2)c(N)c1-c1nc2ccccc2s1	-9	nt	nt
CS(=O)(=O)Nc1cccc(C(=O)CC2(O)C(=O)Nc3ccc(Br)cc32)c1 (centres undefined)	-12	-1	nt
CCOc1ccc2nnc(-c3ccc(Br)cc3)n2n1	-7	nt	nt
O=C(NCCN1CCOCC1)c1ccc(=O)oc1	43*	-2	+
Cc1[nH]n(-c2ccccc2)c(=O)c1C=Nc1cnc2ccccc2c1	44*	nt	+
CCCCCCn1c(SCC(C)C)nc2c1c(=O)[nH]c(=O)n2C	142	8	nt
Cc1ccc(N2C(=O)C3C(C2=O)C2C=CC3C23CC3)cc1 (centres undefined)	-1	1	nt
CCOc1ccccc1N1CCN(S(=O)(=O)c2cccs2)CC1	-6	-9	nt
Cc1nnc2sc(-c3ccncc3)nn12	30	-7	nt
S=C(c1ccc(-c2ccc(Cl)cc2)o1)N1CCCCC1	9	nt	nt
C=CCn1c(=O)c(C(=O)Nc2cccnc2)c(O)c2ccccc21	7	nt	nt
Cc1nn(-c2ccccn2)c2c1C(c1ccccn1)C1=C(CCCC1=O)N2 (centres undefined)	-6	nt	nt
Cc1ccccc1OCCN1C(=O)NC2(CCc3ccccc32)C1=O (centres undefined)	-23	-28	nt
COC(=O)c1ccc2c(c1)C(C)(C)C(/C=C/c1ccc(OC)c(OC)c1OC)=[N+]2C	45*	nt	+
Cc1ccccc1C(=O)Nc1ccc(Cl)cn1	-13	-13	nt
Cc1c(C#N)c2ccccc2n1CC(=O)NC(C)c1ccccc1 (centres undefined)	-1	nt	nt
Nc1ccc(-c2nc3ccccc3[nH]2)cc1	19	-1	nt
CCCCOCCCn1c(N)c(C(=O)OCCOC)c2nc3ccccc3nc21	57*	5	+
Cc1ccc2c(n1)CC(C)(C)CC2=O	2	nt	nt
CCc1c(C)c2cc(Cl)c(O)c(CN(CC)CC)c2oc1=O	106*	-9	+

From PubChem
